Experimental data published in the supplement of paper PMC9262897, “Low-cost anti-mycobacterial drug discovery using engineered E. coli” (Nature Communications, 2022).
Structures can show the parent of a compound that is named as a salt. ± gives the standard deviation of the averaged measurements.

What was measured:
Assay in all cases: growth (OD600 after 10 h); higher = more growth (less inhibition)
[1] = system: E. coli TESEC Alr+ wild-type control; details: compound 0.1 mM; raw OD600 reference: median of DMSO wells 0.241, cell-free background 0.041
Experimental: (§1)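 TESEC Mtb Alr E. coli, or the Alr+ wild-type control, in 384-well plates with Prestwick library compounds at 0.1 mM and 1% DMSO, across arabinose induction levels of 1E3 to 1E7 nM. Growth is read as OD600 after 10 h at 37 °C in triplicate biological replicates.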

E. coli TESEC Mtb Alr [2] = details: compound 0.1 mM
Experimental: as §1

E. coli TESEC Mtb Asd = details: compound 0.1 mM
Experimental: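 TESEC E. coli strains in which the native enzyme is deleted and replaced by arabinose-inducible Mtb Asd, DapB, CysH or TrpD, each grown in its selective medium. Strains were screened against the Prestwick library at 0.1 mM and 1% DMSO in 384-well format at low and high arabinose induction. Growth is read as OD600 after 10 h in triplicate.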

[3] = system: E. coli TESEC Alr+ wild-type control; details: compound 0.1 mM; raw OD600 reference: median of DMSO wells 0.49, cell-free background 0.052
Experimental: (§2)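 TESEC Mtb Alr E. coli (ΔaraC ΔtolC ΔentC Δalr ΔdadX, arabinose-inducible Mtb Alr) or the Alr+ wild-type control strain, grown in defined M9-fructose medium without D-alanine in 96-well plates with Prestwick library compounds at 0.1 mM and 1% DMSO. Low Alr induction is 0.1 µM arabinose and high induction is 10 mM arabinose.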

E. coli TESEC Mtb Alr [4] = details: compound 0.1 mM; remark: listed apart in the source
Experimental: as §2

[5] = arabinose 1000 nM, raw OD600 reference: median of DMSO wells 0.294, cell-free background 0.041
[6] = arabinose 10000 nM, raw OD600 reference: median of DMSO wells 0.264, cell-free background 0.041
[7] = arabinose 100000 nM, raw OD600 reference: median of DMSO wells 0.201, cell-free background 0.041
[8] = arabinose 1000000 nM, raw OD600 reference: median of DMSO wells 0.193, cell-free background 0.041
[9] = arabinose 10000000 nM, raw OD600 reference: median of DMSO wells 0.146, cell-free background 0.041
[10] = arabinose induction (level): High, raw OD600 reference: median of DMSO wells 0.331, cell-free background 0.041
[11] = arabinose induction (level): Low, raw OD600 reference: median of DMSO wells 0.417, cell-free background 0.041
[12] = arabinose 100 nM, raw OD600 reference: median of DMSO wells 0.413, cell-free background 0.052
[13] = arabinose 10000000 nM, raw OD600 reference: median of DMSO wells […], cell-free background 0.052

Row | SMILES | growth [1] | growth (E. coli TESEC Mtb Alr [2]; [5]) | growth (E. coli TESEC Mtb Alr [2]; [6]) | growth (E. coli TESEC Mtb Alr [2]; [7]) | growth (E. coli TESEC Mtb Alr [2]; [8]) | growth (E. coli TESEC Mtb Alr [2]; [9]) | growth (E. coli TESEC Mtb Asd; [10]) | growth (E. coli TESEC Mtb Asd; [11]) | growth [3] | growth (E. coli TESEC Mtb Alr [4]; [12]) | growth (E. coli TESEC Mtb Alr [4]; [13])
1 | CN1CCN(C2=Nc3cc(Cl)ccc3Nc3ccccc32)CC1 [Clozapine] | 0.156 ± 0.008 | 0.206 ± 0.0044 | 0.242 ± 0.0072 | 0.178 ± 0.011 | 0.1 ± 0.0026 | 0.154 ± 0.0034 | 0.143 ± 0.018 | 0.293 ± 0.0055 | 0.502 ± 0.044 | 0.41 ± 0.0084 | 0.32 ± 0.011
2 | CC(C)NCC(O)c1ccc2ccccc2c1 (stereo not drawn) [Pronethalol hydrochloride] | 0.245 ± 0.013 | 0.305 ± 0.0032 | 0.2658 ± 0.0016 | 0.207 ± 0.023 | 0.187 ± 0.0061 | 0.142 ± 0.0032 | 0.247 ± 0.045 | 0.431 ± 0.085 | 0.473 ± 0.048 | 0.403 ± 0.012 | 0.351 ± 0.017
3 | Nc1cc(C(Cl)=C(Cl)Cl)c(S(N)(=O)=O)cc1S(N)(=O)=O [Clorsulon] | 0.224 ± 0.0038 | 0.278 ± 0.0056 | 0.269 ± 0.0061 | 0.214 ± 0.029 | 0.179 ± 0.0043 | 0.15 ± 0.0072 | 0.283 ± 0.025 | 0.3101 ± 0.0016 | 0.53 ± 0.0087 | 0.414 ± 0.011 | 0.335 ± 0.025
4 | C[C@]12CC[C@H]3[C@@H](CCC4=CC(=O)CC[C@@]43C)[C@@H]1CC[C@@H]2C(=O)CO [Deoxycorticosterone] | 0.119 ± 0.0025 | 0.163 ± 0.022 | 0.152 ± 0.0059 | 0.122 ± 0.0033 | 0.107 ± 0.002 | 0.127 ± 0.006 | 0.363 ± 0.012 | 0.245 ± 0.01 | 0.333 ± 0.018 | 0.362 ± 0.022 | 0.157 ± 0.0071
5 | COc1ccccc1OCC(O)CO (stereo not drawn) [Guaifenesin] | 0.238 ± 0.0069 | 0.306 ± 0.021 | 0.274 ± 0.0056 | 0.191 ± 0.0043 | 0.19 ± 0.0056 | 0.141 ± 0.0035 | 0.427 ± 0.031 | 0.377 ± 0.14 | 0.535 ± 0.093 | 0.408 ± 0.011 | 0.345 ± 0.015
6 | CN(C)CCOC1=Cc2ccccc2Sc2ccc(Cl)cc21 [Zotepine] | 0.179 ± 0.011 | 0.186 ± 0.0076 | 0.177 ± 0.0016 | 0.215 ± 0.0073 | 0.0636 ± 0.0007 | 0.0782 ± 0.003 | 0.168 ± 0.0075 | 0.127 ± 0.018 | 0.0664 ± 0.019 | 0.41 ± 0.0042 | 0.0544 ± 0.0015
7 | CCOc1ccc(NC(C)=O)cc1 [Phenacetin] | 0.243 ± 0.0043 | 0.2912 ± 0.0014 | 0.27 ± 0.0042 | 0.231 ± 0.028 | 0.1828 ± 0.0017 | 0.152 ± 0.0045 | 0.345 ± 0.083 | 0.413 ± 0.084 | 0.506 ± 0.071 | 0.411 ± 0.011 | 0.329 ± 0.019
8 | c1ccc2c(c1)CCCc1cc(NCCN3CCOCC3)nnc1-2 | 0.215 ± 0.0088 | 0.285 ± 0.013 | 0.278 ± 0.0085 | 0.17 ± 0.029 | 0.149 ± 0.0053 | 0.133 ± 0.0058 | 0.194 ± 0.055 | 0.477 ± 0.044 | 0.4846 ± 0.0026 | 0.4087 ± 0.0033 | 0.328 ± 0.03
9 | Cn1cnc2c1c(=O)[nH]c(=O)n2C [Theobromine] | 0.255 ± 0.0061 | 0.313 ± 0.018 | 0.289 ± 0.015 | 0.218 ± 0.02 | 0.189 ± 0.0034 | 0.155 ± 0.011 | 0.483 ± 0.0089 | 0.454 ± 0.03 | 0.461 ± 0.015 | 0.404 ± 0.014 | 0.365 ± 0.022
10 | CN(C)CCCC1(c2ccc(F)cc2)OCc2cc(C#N)ccc21 (stereo not drawn) [Citalopram Hydrobromide] | 0.207 ± 0.0054 | 0.272 ± 0.011 | 0.25 ± 0.0072 | 0.173 ± 0.0067 | 0.155 ± 0.0054 | 0.138 ± 0.0049 | 0.289 ± 0.024 | 0.397 ± 0.051 | 0.476 ± 0.068 | 0.4152 ± 0.0024 | 0.321 ± 0.017
11 | CN1CCC(=C2c3ccccc3C=Cc3ccccc32)CC1 [Cyproheptadine hydrochloride] | 0.145 ± 0.0056 | 0.163 ± 0.02 | 0.16 ± 0.0079 | 0.12 ± 0.0049 | 0.0596 ± 0.00044 | 0.0772 ± 0.00078 | 0.15 ± 0.0059 | 0.186 ± 0.0032 | 0.452 ± 0.11 | 0.4129 ± 0.0017 | 0.276 ± 0.016
12 | CC=C(C)C(=O)OC1C(OC(C)=O)C2(CO)C(O)CC3(C)C(=CCC4C5(C)CCC(OC6OC(C(=O)O)C(OC7OC(CO)C(O)C(O)C7O)C(O)C6OC6OC(CO)C(O)C(O)C6O)C(C)(CO)C5CCC43C)C2CC1(C)C (stereo not drawn) [Beta-Escin] | 0.289 ± 0.0075 | 0.333 ± 0.0081 | 0.24 ± 0.0056 | 0.366 ± 0.011 | 0.151 ± 0.0075 | 0.226 ± 0.01 | 0.271 ± 0.026 | 0.342 ± 0.048 | 0.438 ± 0.02 | 0.438 ± 0.018 | 0.392 ± 0.011
13 | CC(C)c1ccc2oc3nc(N)c(C(=O)O)cc3c(=O)c2c1 [Amlexanox] | 0.158 ± 0.003 | 0.157 ± 0.015 | 0.307 ± 0.0078 | 0.157 ± 0.0046 | 0.248 ± 0.024 | 0.166 ± 0.011 | 0.3928 ± 0.003 | 0.23 ± 0.056 | 0.416 ± 0.015 | 0.0761 ± 0.019 | 0.279 ± 0.018
14 | C[C@]12CC[C@@H]3c4ccc(O)cc4CC[C@H]3[C@@H]1CCC2=O [Estrone] | 0.185 ± 0.0043 | 0.249 ± 0.0084 | 0.23 ± 0.0023 | 0.187 ± 0.0045 | 0.153 ± 0.0041 | 0.129 ± 0.0036 | 0.281 ± 0.031 | 0.36 ± 0.074 | 0.511 ± 0.013 | 0.402 ± 0.011 | 0.291 ± 0.0057
15 | O=C1NCN(c2ccccc2)C12CCN(CCCC(c1ccc(F)cc1)c1ccc(F)cc1)CC2 [Fluspirilen] | 0.0416 ± 0.0009 | 0.044 ± 0.0032 | 0.0402 ± 0.00092 | 0.0775 ± 0.0044 | 0.0438 ± 0.0018 | 0.0681 ± 0.0024 | 0.0816 ± 0.034 | 0.0703 ± 0.0098 | 0.055 ± 0.0016 | 0.0516 ± 0.00059 | 0.0605 ± 0.008
16 | CCN1C(=O)NC(c2ccccc2)C1=O (stereo not drawn) [Ethotoin] | 0.244 ± 0.0096 | 0.304 ± 0.008 | 0.254 ± 0.0063 | 0.191 ± 0.009 | 0.187 ± 0.006 | 0.142 ± 0.0016 | 0.434 ± 0.031 | 0.446 ± 0.014 | 0.448 ± 0.012 | 0.4121 ± 0.0041 | 0.353 ± 0.017
17 | OC(CCN1CCCCC1)(c1ccccc1)c1ccccc1 [Pridinol methanesulfonate salt] | 0.226 ± 0.0064 | 0.299 ± 0.011 | 0.28 ± 0.012 | 0.193 ± 0.0055 | 0.177 ± 0.0082 | 0.151 ± 0.0016 | 0.468 ± 0.015 | 0.466 ± 0.027 | 0.469 ± 0.027 | 0.397 ± 0.032 | 0.352 ± 0.011
18 | CC(CCc1ccccc1)NCC(O)c1ccc(O)c(C(N)=O)c1 (stereo not drawn) [Labetalol hydrochloride] | 0.191 ± 0.006 | 0.246 ± 0.015 | 0.24 ± 0.011 | 0.174 ± 0.011 | 0.1371 ± 0.0012 | 0.137 ± 0.0031 | 0.26 ± 0.015 | 0.407 ± 0.046 | 0.467 ± 0.024 | 0.413 ± 0.0048 | 0.321 ± 0.016
